Screening data: PubChem, The Scripps Research Institute Molecular Screening Center
GPR151 activ = activates the human receptor GPR151 | Q8TDV0 | PathHunter beta-arrestin GPR151 cells, luminescence | activation, % at 11.2 µM | hit rate 1% among 650,000; in the data active = activation above about 4.9%;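 also: 0% = median of compound wells and 100% = cells with positive control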
FBW7 activator = human FBW7 E3 ligase activation, primary screen | Q969H0 | AlphaScreen FBW7–phospho-cyclin E peptide binding, activator screen | normalized activity (activation), % at 26.1 µM | hit rate 0.13% among 650,000 | AID 1259310; in the data active = normalized activity above about 1.9%;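 also: purified mutant Fbw7 with reduced substrate affinity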
TEAD-YAP block = TEAD-YAP interaction inhibition | inhibition, % at 9.12 µM | HEK-TIYL cells, TEAD-Gal4/YAP UAS-luciferase luminescence | hit rate 1.4% among 640,000; in the data active = inhibition above about 32%;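 also: 0% = median of test compound wells and 100% = reference inhibitor wells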
MITF primary = inhibitors of human MITF | O75030 | AlphaScreen MITF homodimerization, bead proximity signal | inhibition, % at 2.6 µM | hit rate 0.91% among 650,000; in the data active = inhibition above about 50%;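 also: 0% = vehicle wells with protein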
MITF inh conf = confirmation of human MITF inhibitors; shares compounds with MITF primary; AlphaScreen MITF homodimerization, biotin/His-MITF beads; inhibition, % at 2.6 µM; hit rate 16% among 4,700; AID 1259372;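 active = inhibition above a cutoff derived from the DMSO control wells, cut at about 28% in these data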;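 also: 0% = MITF dimer wells with DMSO only; inhibitors lower the bead chemiluminescence by keeping MITF from dimerizing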
AS interf DR = optically interferes with AlphaScreen signal in dose response; shares compounds with MITF primary; AlphaScreen optical interference counterscreen, cell-free; IC50, µM; hit rate 6% among 480; AID 1259373; call rule not given here
AS interf ctr = AlphaScreen optical interference, counter-screen; hit rate 7.6% among 4,700; LysRS AlphaScreen counterscreen, signal interference, triplicate; shares compounds with MITF primary; inhibition, % at 2.6 µM;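 active = inhibition above a cutoff derived from the DMSO control wells, cut at about 30% in these data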
Numbers without * were called inactive; i = inactive; . = no result shown. Shown are actives, neighbours in structure and some others; about 3.5% of the full set was active somewhere.

SMILES	GPR151 activ	FBW7 activator	TEAD-YAP block	MITF primary	MITF inh conf	AS interf ctr	others
O=C(Nc1ccc(-c2cnc(-c3ccc(NC(=O)c4ccc(Br)cc4)cc3)nc2)cc1)c1ccc(Br)cc1	0	0	16	7	.	.
O=C(C1C2C=CC3(CN(Cc4ccccc4Cl)C(=O)C13)O2)N1CCOCC1 (centres undefined)	-1	0	-3	1	.	.
COc1ccc(CNC(=O)CCCc2ccccc2)cc1	-1	0	-7	-19	.	.
Fc1ccc(CN2CCC(c3nc(-c4cccnc4)n[nH]3)CC2)cc1	1	0	2	-1	.	.
C=CCN(CC=C)CCCOc1ccc(C)cc1OC	-2	1	-2	55*	11	7
COc1ccc(/C=N/NC(=O)c2sc(-c3ccccc3)cc2N)cc1OCC(N)=O	-1	0	3	-6	.	.
Oc1c(Br)cc(Br)cc1/C=N/Nc1ccccn1	-1	0	18	27	.	.
COC(=O)C1=CN(CC23CC4CC(CC(C4)C2)C3)C=C(C(=O)OC)C1c1ccc(F)cc1	0	0	-3	65*	-2	-2
NCCNC(CC(=O)Nc1cccc(Cl)c1Cl)C(=O)O (centres undefined)	0	0	4	85*	19	33*
CCOc1cc(CN2CCN(S(=O)(=O)c3ccccc3[N+](=O)[O-])CC2)ccc1OC	2	0	-10	66*	9	13
Cc1cc(NC(=O)C(C)NCc2cccs2)no1 (centres undefined)	1	0	-37	54*	6	6
CCCC(=O)N1c2ccccc2-c2nnc(SC)nc2OC1c1cc2c(cc1Cl)OCO2 (centres undefined)	1	0	1	0	.	.
COc1ccc(CCN2COc3c(cc(Cl)c4cccnc34)C2)cc1OC	0	-1	39*	68*	94*	100*
CCCCOc1ccc(C(CC(=O)c2ccc(C)cc2)Nc2ccc(I)cc2)cc1 (centres undefined)	1	0	3	8	.	.
CN(C)CC(C)(C)CNC(=S)NCc1ccc2c(c1)OCO2	1	0	9	54*	0	-2
Cc1ccccc1-n1c(N)c(C(=O)Nc2ccccc2)sc1=S	-1	0	-22	9	.	.
O=C1CCC(C(=O)NCC2Cc3cc(-c4cccnc4)ccc3O2)=NN1 (centres undefined)	0	0	16	-8	.	.
CC1CCCC(N2CCN(Cc3ccc(Cl)cc3)CC2)C1 (centres undefined)	0	0	10	73*	-8	-2
CCOC(=O)c1ccc(NC(=O)c2cccc(OCC)c2)cc1	-2	0	-18	-5	.	.
CCCCOC(=O)CSC1=C(C#N)C(c2ccc(Cl)cc2)CC(=O)N1 (centres undefined)	-1	0	2	6	.	.
C[C@H](O)[C@H]1NC(=O)[C@@H]2C[C@H](NC(=O)Nc3ccc(C(F)(F)F)cc3)CN2C1=O	2	0	14	8	.	.
CCOC(=O)C1=CN(C(C)C)C=C(C(=O)OCC)C1c1ccc(Cl)c([N+](=O)[O-])c1	2	0	1	16	.	.
COc1cc(CN2CCN(Cc3ccc(Br)cc3)CC2)cc2c1OCO2	0	0	-4	69*	3	18
COc1ccc(C)cc1Nc1c(-c2ccc3c(c2)OCC(=O)N3)c(=O)c1=O	1	0	4	1	.	.
COc1ccccc1C1(O)CC2CCC(C1)N2C(=O)c1cccnc1 (centres undefined)	-1	0	10	73*	8	16
SMILES	GPR151 activ	FBW7 activator	TEAD-YAP block	MITF primary	MITF inh conf	AS interf ctr	others
FC(F)(F)c1ccccc1CN1CCN(Cc2ccncc2)CC1	1	0	4	71*	-1	-4
O=S(=O)(NCC1CCCO1)c1ccc(Cl)c(C(F)(F)F)c1 (centres undefined)	0	1	7	-6	.	.
Cc1ccc(NC(=O)CN(C)C2CCN(C)CC2)c(Cl)c1	1	0	10	67*	1	10
COc1cccc(CN2CCC(N3CCCCCC3)CC2)c1OC	0	0	7	13	.	.
Cc1cc(Cl)c(OCCN2CCN(C)CC2)c(Br)c1	2	0	-6	55*	1	6
COc1ccc(CCNc2nc(N3CCCC3CO)nc3c2ncn3-c2ccccc2)cc1 (centres undefined)	-2	0	8	9	.	.
Cc1ccccc1Nc1sc(C(=O)c2ccc(Cl)cc2)c(N)c1C(=O)NCc1ccc(Cl)cc1	1	0	-2	4	.	.
